bovine MsrA act: bovine methionine sulfoxide reductase A activation | activation, % at 10.6 µM | 0.3% of 360,000 active | purified bovine MsrA, absorbance read-out; in the data active = activation above about 7.5%;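 also: 0% = vehicle and 100% = reference activator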
ABCB6 inh 2: human ABCB6 transporter inhibition | K562-ABCB6 porphyrin accumulation, flow cytometry, 1 h; active compounds read low | Q9NP58 | fluorescence ratio to DMSO, % at 10 µM | AID 602162 | 0.19% of 360,000 active;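 active = fluorescence ratio to DMSO below 75%, the collection mean minus 3 SD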;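 also: signal is porphyrin accumulated inside mitochondria; 100% equals median channel fluorescence of DMSO control wells; lower ratio means ABCB6 inhibition with less porphyrin fluorescence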
Target sequence (Q9NP58 whole entry, looked up): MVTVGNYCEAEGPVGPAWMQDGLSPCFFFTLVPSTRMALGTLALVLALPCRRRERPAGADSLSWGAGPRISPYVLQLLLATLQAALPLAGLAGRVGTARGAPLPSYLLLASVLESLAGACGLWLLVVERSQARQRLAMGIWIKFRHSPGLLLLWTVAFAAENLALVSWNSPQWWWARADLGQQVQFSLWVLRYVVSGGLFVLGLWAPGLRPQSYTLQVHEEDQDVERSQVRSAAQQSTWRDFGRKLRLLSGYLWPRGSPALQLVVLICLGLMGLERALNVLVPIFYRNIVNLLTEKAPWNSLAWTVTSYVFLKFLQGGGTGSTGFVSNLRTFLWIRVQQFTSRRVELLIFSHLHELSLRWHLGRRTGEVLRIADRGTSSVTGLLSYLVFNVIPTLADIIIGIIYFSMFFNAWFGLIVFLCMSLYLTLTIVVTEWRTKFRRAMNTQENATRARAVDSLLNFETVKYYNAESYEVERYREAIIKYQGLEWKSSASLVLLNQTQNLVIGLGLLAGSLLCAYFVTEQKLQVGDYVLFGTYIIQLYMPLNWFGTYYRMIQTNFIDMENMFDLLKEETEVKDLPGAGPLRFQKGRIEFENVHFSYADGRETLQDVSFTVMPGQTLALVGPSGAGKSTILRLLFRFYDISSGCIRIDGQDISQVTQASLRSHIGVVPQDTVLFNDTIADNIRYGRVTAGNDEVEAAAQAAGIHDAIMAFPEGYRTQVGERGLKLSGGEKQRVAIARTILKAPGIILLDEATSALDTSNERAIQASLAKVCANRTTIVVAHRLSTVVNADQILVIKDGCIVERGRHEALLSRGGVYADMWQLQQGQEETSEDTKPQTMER
SMARCA2 activ: activators of SMARCA2 function; MG213 cells, MMTV-luciferase reporter, dexamethasone, overnight; activation, % at 9.1 µM; 1% of 370,000 active; AID 652017; in the data active = activation above about 7.8%;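 also: 0% = vehicle wells and 100% = reference activator wells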
MsrA inh: inhibits bovine methionine sulfoxide reductase A. purified bovine MsrA, absorbance read-out. inhibition, % at 15.5 µM. 0.75% of 360,000 active; in the data active = inhibition above about 4.5%;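 also: 0% = vehicle wells with enzyme and 100% = reference inhibitor wells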
SMARCA2 conf: SMARCA2 activation, confirmation screen. activation, % at 9.1 µM. shares compounds with SMARCA2 activ. MG213 cells, MMTV-luciferase with dexamethasone, luminescence, overnight; MG213 cells expressing E1A, Rb sequestered; DMSO wells 0%, reference activator 100%. 30% of 3,500 active;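 active = activation above its plate's cutoff, the mean activation of tested wells plus 3 SD, cut at about 7.9% in these data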
VP16 Luc act: counter-screen for SMARCA2 activators: GAL4-VP16 luciferase reporter activation; shares compounds with SMARCA2 activ; HEK293 GAL4-VP16 pG5luc reporter, luciferase luminescence; scaled: DMSO wells 0%, SAHA wells 100%; activation, % at 9.1 µM; 41% of 3,500 active; AID 686939;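 active = activation above the solvent-only control well mean plus 3 SD, averaged across control plates, cut at about 5.2% in these data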
Starred values were filed as active, the others as inactive; nt = not tested or not shown. Shown are actives, neighbours in structure and some others; about 2.1% of the full set was active somewhere.

SMILES	bovine MsrA act	ABCB6 inh 2	SMARCA2 activ	MsrA inh	SMARCA2 conf	VP16 Luc act
Cc1ccc(Cl)c(NC(=O)COC(=O)c2ccccc2C(=O)c2ccc(Cl)c([N+](=O)[O-])c2)c1Cl	-5	99	7	0	nt	nt
CC(C)COC(=O)c1ccc2c(c1O)C(=O)c1ccccc1C2=O	-4	145	8.7*	0	4	4
CC(=O)Nc1cc(Cl)c(N=Cc2ccc(O)cc2O)cc1Cl	-4	115	1	1	nt	nt
O=C(NCCCN1CCN(c2ccc(F)cc2)CC1)Nc1ccccc1	nt	nt	-4	nt	nt	nt
COC[C@H]1CCCN1c1cccc2c1S(=O)(=O)N(C1CC1)CCCO2	nt	nt	-2	nt	nt	nt
COc1ccccc1CNC(=O)CCNC(=O)Cn1ccc2ccccc2c1=O	0	93	4	1	nt	nt
Cc1nc(CS(=O)(=O)c2ccccc2)cc(Sc2ccccc2Cl)n1	-10	89	8.2*	0	7	6.9*
CCOc1cccc(/C=C/c2ccc3cccc(O)c3n2)c1O	0	94	12*	2	12*	18*
CN(C)CCN(C(=O)c1ccc2ccccc2c1)c1nc2cc3c(cc2s1)OCO3	-3	95	11*	1	1	1
Cc1cc(C(=O)O[C@@H]2CCC[C@]3(C(=O)N(Cc4ccccc4)c4ccccc43)[C@H]2NC(=O)CCc2ccccc2)no1	nt	nt	-4	nt	nt	nt
O=C(Nc1nc2ccc([N+](=O)[O-])cc2s1)C1CCCO1 (stereo not drawn)	-8	92	7	3	nt	nt
CC(=O)Nc1ccc(NC(=O)c2ccc(-c3c(C)noc3C)c3ccoc23)cc1	-3	97	8.6*	0	-6	10*
CC(=O)N1CCN(C2=NC(=O)/C(=C\c3cccs3)S2)CC1	-6	94	7	2	nt	nt
Cc1ccc(-c2nc3ccccn3c2NCc2ccc3c(c2)OCO3)cc1	-3	96	10*	1	8.2*	5
CC1(C)CC(=O)N(CC(=O)N2CCN(Cc3ccccc3)CC2)c2ccccc2S1(=O)=O	nt	nt	-3	nt	nt	nt
Cc1nc2ccc(S(=O)(=O)NCC(=O)N(C)Cc3ccccc3Cl)cc2s1	nt	nt	-4	nt	nt	nt
COC(=O)C1=C[C@@H]([C@@H](C)[C@H](OC)c2ccccc2Br)[C@@H]2OCCC[C@H]12	nt	nt	-3	nt	nt	nt
Cn1c(=O)c2cc(S(=O)(=O)N3CCN(c4ccccc4Cl)CC3)ccc2n(C)c1=O	nt	nt	-5	nt	nt	nt
CC(=O)NC1CCCCN(Cc2cccc(F)c2)C1=O (stereo not drawn)	nt	nt	-1	nt	nt	nt
CN1CCN(c2ccc3c(c2)Oc2ccccc2CN(Cc2cn(Cc4ccccc4C(F)(F)F)nn2)S3(=O)=O)CC1	nt	nt	-3	nt	nt	nt
COC(=O)C1CN(Cc2cn(CCOC(C)=O)nn2)CCS(=O)(=O)N1Cc1ccc(F)cc1 (stereo not drawn)	nt	nt	-2	nt	nt	nt
C=CCNC(=O)c1cc(-c2ccc3c(c2)OCO3)on1	-1	96	9.1*	1	8.2*	10*
O=C(Nc1cccc(F)c1)Nc1ccc2c(c1)CCC2	-1	97	8.8*	0	9.8*	6.5*
COc1ccc(-c2nc(C#N)c(NCc3cccnc3)o2)cc1OC	0	94	10*	3	-2	3
CCOc1ccc(C(=O)/C=C/Nc2ccc(S(=O)(=O)N=C(N)N)cc2)cc1	-3	90	8.1*	1	-1	1
SMILES	bovine MsrA act	ABCB6 inh 2	SMARCA2 activ	MsrA inh	SMARCA2 conf	VP16 Luc act
COc1ccc(Cc2c(-c3ccccc3)nc3ccc(C)cn23)c(C)c1	nt	nt	9.2*	0	4	5
O=C(Cn1cc(COC(=O)c2c3ccccc3cc3ccccc23)nn1)c1ccc(O)cc1	nt	nt	-2	2	nt	nt
O=C(Nc1nc(-c2cc3ccccc3oc2=O)cs1)c1ccco1	-6	94	17*	2	-1	2
Cc1nc2sc(C(=O)NCc3ccncc3)c(N)c2c(C)c1Cl	nt	nt	0	nt	nt	nt
COc1cccc(NC(=S)NC(=O)/C=C/c2ccco2)c1	-3	106	2	3	nt	nt
Cc1cc(C)c(C(=O)/C=C/C=C/c2ccccc2)c(=O)[nH]1	-7	111	1	4	nt	nt
Cc1nc2c(ccc3nc(NC(=O)Cc4ccccc4)sc32)s1	-5	98	10*	0	7	4
Cc1occc1C(=O)NNC(=O)C1CC1	-2	97	9.5*	1	6	1
CN(C)c1ccc(C(=O)/C=C/c2ccccc2)cc1	-2	99	10*	0	8.6*	14*
N#C/C(=C\c1ccc(OCc2ccc(C(=O)O)cc2)cc1)C(=O)N1CCOCC1	-6	88	10*	4	2	15*
Cc1cc2nc(-c3cccnc3SCC(=O)NC(C)C)[nH]c2cc1C	-4	91	11*	0	8.4*	8.9*
Cc1cc(C)cc(Cn2cc(CN3CC(N4CCCCC4)CS3(=O)=O)nn2)c1 (stereo not drawn)	-2	95	8.2*	-1	1	0
Cc1occc1C(=O)N/N=C/C(Br)=C/c1ccccc1	-2	89	14*	2	8.2*	15*
COc1cccc(/C=N/NC(=O)c2[nH]c(C)c(C(=O)N/N=C/c3cccc(OC)c3)c2C)c1	-5	98	-3	3	nt	nt
COc1ccc(C[N+]2=C(N)NC3=C(C)Cn4c(=O)n(-c5ccccc5)c(=O)n4C3C2)c(OC)c1 (stereo not drawn)	nt	nt	-2	nt	nt	nt
CC1CCC2(CC1)NC(=O)N(CC(=O)Nc1ccc3c(c1)OCCCO3)C2=O (stereo not drawn)	-5	91	3	-1	nt	nt
OCC1OC(n2ccc3c(SCc4ccccc4)ncnc32)C(O)C1O (stereo not drawn)	0	96	9.4*	1	8	9.6*
COc1ccc(N2CC(=O)N(c3ccccc3)C2=S)cc1	0	105	11*	-1	8.7*	1
C=CCN(Cc1ccc2c(c1)OCO2)C(C#CC1CC1)C(C)C (stereo not drawn)	nt	nt	-5	nt	nt	nt
O=C(N/N=C/c1ccccn1)c1ccncc1	-1	100	0	-1	nt	nt
Cc1ccc(C(=O)Nc2cc(C(C)C)c(O)c(C(C)C)c2)cc1	-3	93	-3	0	nt	nt
N/C(=N\OC(=O)c1ccco1)c1ccccn1	-4	97	12*	0	7.9*	9.2*
COc1cccc2sc(Nc3nnc(-c4cccs4)o3)nc12	-10	96	15*	1	-2	14*
Cc1ccc(-c2nc(-c3cccnc3)no2)c(C)c1	-11	101	9.2*	0	19*	13*
